# According to article PMC4336329 (PLoS ONE, 2015):
# About 14,000 (4.5%) of roughly 310,000 compounds showed an effect of 50% or more. Effects have a minus sign here. Shown is part of a subset that was picked to be rich in strong results.
# Biological target: human ether-à-go-go-related gene (hERG) potassium channel (human, UniProt Q12809)
# Test: primary screen, population patch clamp on CHO cells stably expressing hERG; higher = less effect of the substance
# 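Also: peak tail current of the secondary pulse compared with the same well before compound.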
# Sequence of human ether-à-go-go-related gene (hERG) potassium channel (Q12809 whole entry, looked up): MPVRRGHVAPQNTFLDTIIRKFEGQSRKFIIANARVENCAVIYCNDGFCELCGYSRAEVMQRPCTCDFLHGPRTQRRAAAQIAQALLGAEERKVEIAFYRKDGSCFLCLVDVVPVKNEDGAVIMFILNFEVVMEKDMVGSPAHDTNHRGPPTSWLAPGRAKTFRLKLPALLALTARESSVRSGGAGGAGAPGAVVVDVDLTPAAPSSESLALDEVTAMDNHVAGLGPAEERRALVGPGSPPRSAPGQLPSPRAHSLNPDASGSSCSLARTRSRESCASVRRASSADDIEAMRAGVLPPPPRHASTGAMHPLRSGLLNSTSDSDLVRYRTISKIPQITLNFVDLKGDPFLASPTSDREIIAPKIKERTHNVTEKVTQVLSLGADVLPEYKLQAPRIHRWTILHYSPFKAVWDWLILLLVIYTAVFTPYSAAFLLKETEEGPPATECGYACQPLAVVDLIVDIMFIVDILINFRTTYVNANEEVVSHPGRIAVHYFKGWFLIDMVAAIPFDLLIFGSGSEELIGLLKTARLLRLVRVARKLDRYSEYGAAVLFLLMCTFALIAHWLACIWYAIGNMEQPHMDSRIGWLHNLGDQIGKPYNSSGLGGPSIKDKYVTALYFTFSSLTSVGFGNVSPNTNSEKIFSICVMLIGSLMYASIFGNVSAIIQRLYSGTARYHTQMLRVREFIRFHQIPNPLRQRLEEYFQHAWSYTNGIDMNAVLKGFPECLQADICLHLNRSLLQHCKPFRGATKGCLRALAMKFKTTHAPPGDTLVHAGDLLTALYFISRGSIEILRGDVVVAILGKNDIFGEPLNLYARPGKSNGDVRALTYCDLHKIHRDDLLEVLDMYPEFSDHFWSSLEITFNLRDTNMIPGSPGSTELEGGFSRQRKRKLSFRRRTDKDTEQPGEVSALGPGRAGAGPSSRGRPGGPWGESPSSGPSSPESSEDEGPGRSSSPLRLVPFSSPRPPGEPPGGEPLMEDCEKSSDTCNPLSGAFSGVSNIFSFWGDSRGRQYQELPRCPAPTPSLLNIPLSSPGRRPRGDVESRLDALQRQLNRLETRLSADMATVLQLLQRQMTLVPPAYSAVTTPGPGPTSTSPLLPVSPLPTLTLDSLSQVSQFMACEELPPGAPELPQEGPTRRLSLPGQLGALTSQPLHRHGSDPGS
row,SMILES,"hERG current change (%, negative = inhibition) at 10uM"
1,COC(=O)[C@]1(C)N[C@H](c2ccc(SC3CCCCC3)c(OC)c2)[C@@H]2C(=O)N(C)C(=O)[C@@H]21.O=C(O)C(F)(F)F,-16.6%
2,COc1ccccc1-c1nnc2sc(COc3ccc(F)cc3)nn12,-74%
3,CN1CCN(c2nc(-c3ccc(Cl)c(Cl)c3)nc3ccccc23)CC1,6.63%
4,O=C(O)c1cccnc1Cl,10.7%
5,CC(NC(=O)CCNS(=O)(=O)c1cccc2nsnc12)c1ccccc1 (stereo not drawn),-8.74%
6,CCCN1CCC(=O)N([C@H](CO)c2ccccc2)CC1,9.36%
7,O=c1c2ccc(Cl)cc2[nH]c(=S)n1CCCN1CCOCC1,-22.6%
8,CCC(C(=O)Nc1ccc2c(c1)OCCO2)c1ccccc1 (stereo not drawn),13.4%
9,CCCN(CC(=O)Nc1ccc(Cl)cc1Cl)C(=O)CC(NC(C)=O)c1ccccc1 (stereo not drawn),0.715%
10,S=C(NC1CCCCC1)N1CCN(C/C=C/c2ccccc2)CC1,-21.8%
11,Cc1cc(C(=O)CN2C(=O)NC3(CCCCC3)C2=O)c(C)n1-c1ccc2c(c1)OCO2,-56.4%
12,CCC(=O)Nc1ccc2c(c1)nc(CCN1CCCCC1)n2C,7.26%
13,CCOC(=O)CC1(c2ccccc2)CCOC(C)(C)C1 (stereo not drawn),10.2%
14,CCN(CC)CCN(C(=O)c1ccc(C(C)=O)cc1)c1nc2ccc(Cl)cc2s1.Cl,-30.2%
15,O=C1OC(c2ccc([N+](=O)[O-])cc2)=N/C1=C/N1CC2CC(C1)c1cccc(=O)n1C2 (stereo not drawn),-55.1%
16,COC(=O)C1C(=O)CC(C)(O)C(C(=O)OC)C1/C=C/c1ccccc1 (stereo not drawn),-15.6%
17,CC(C)[C@H](NC(=O)c1ccccc1)C(=O)OCC(=O)c1ccc2c(c1)NC(=O)CO2,-26.3%
18,Cc1ccc(C)c2[nH]c(=O)c(CN(Cc3cccs3)C(=S)NCc3ccco3)cc12,-33%
19,CCCCOC(=O)c1nc(Cl)c(Cl)c(N)c1Cl,-0.0656%

row,SMILES,"hERG current change (%, negative = inhibition) at 10uM"
1,O=C(C1CCCN(S(=O)(=O)c2ccc([N+](=O)[O-])cc2)C1)N1CCCCC1 (stereo not drawn),-62%
2,N#Cc1cc2c(nc1SCc1cccc(Cl)c1)CCCCC2,8.72%
3,CCn1ncc([C@@H]2C[C@H]3CN(Cc4cccc(Cl)c4)C(=O)[C@]34CCCN24)c1C,-33%
4,COc1ccc(SC[C@H](CC(C)C)N2CCN(CCc3ccccc3)CCC2=O)cc1,-71.3%
5,N#Cc1ccc(CN2CCN(C(=O)c3ccc(S(=O)(=O)N4CCCCCC4)cc3)CC2)cc1,-40.9%
6,COc1cccc(C2C(C(=O)c3cc4ccccc4o3)=C(O)C(=O)N2CCN(C)C)c1OC (stereo not drawn),0.215%
7,O=C(Nc1ccccc1C(F)(F)F)c1ccc(CN2CCC(Cc3ccccc3)CC2)cc1,-42.4%
8,COc1ccc(C(=O)N2CCCC(Nc3ccc(C)c(C)c3)C2)c(OC)n1 (stereo not drawn),-17.7%
9,COc1ccccc1NC(=O)CSc1nnc(-c2ccco2)n1N,-3.82%
10,Cc1ccccc1NC(=O)COC(=O)c1cc(=O)c2ccccc2o1,-67.4%
11,CC(=O)C1C(c2cccc(F)c2)c2c(n[nH]c2C)CC1(C)O (stereo not drawn),15.7%
12,CCn1c(CNC(=O)c2cccs2)n[nH]c1=S,3.27%
13,COc1ccc(Oc2nnc(-c3ccc(C)cc3)c3ccccc23)cc1,5.64%
14,Cc1ccc2c(CC(=O)N3CCN(c4ccccc4)CC3)coc2c1,-22%
15,CC1CCN(S(=O)(=O)c2ccc(NC(=O)CN3CCN(C)CC3)cc2)CC1,-16%
16,CC(=O)NC1C(OCc2ccccc2)OC2COC(C)(C)OC2C1O (stereo not drawn),18.3%
17,CC(C)Cc1nnc(NC(=O)CCC(=O)N2CCN(c3ccc(F)cc3)CC2)s1,1.08%
18,Nc1nc2ccc([N+](=O)[O-])cc2[nH]1,20.6%
19,Cc1cc(C)n2nc3nc(N4CCCC4)nc(-c4ccccc4)c3c2n1,7.37%

row,SMILES,"hERG current change (%, negative = inhibition) at 10uM"
1,COCCNC(=O)c1onc(CSc2ccccc2)c1C(=O)O,7.09%
2,Cc1oc2cc3c(C(=O)N4CCCCC4)c(C)oc3cc2c1C(=O)N1CCCCC1,5.17%
3,O=c1cc(NC2CCCCCC2)[nH]c(=O)[nH]1,4.69%
4,CC(CC(=O)N1CCN(c2ccccc2)CC1)S(=O)(=O)c1ccc2c(c1)NC(=O)CO2 (stereo not drawn),-20.1%
5,CN(Cc1cnn(C)c1)C(=O)c1ccc(OC2CCN(CCc3ccccc3)CC2)cc1,-42.9%
6,Cc1[nH]c2ccccc2c1CN1CCc2ccccc2C1,-12.9%
7,CSCC[C@H](NC(=O)C(C)Oc1ccc(Cl)cc1)c1nc2ccccc2[nH]1 (stereo partly drawn),-7.16%
8,O=C(c1ccco1)N1CCN(C(=S)NCc2ccc(F)cc2)CC1,-53.1%
9,CC(CCc1ccccc1)NC(=O)CN1CCN(Cc2ccc(Cl)cc2)C1=O (stereo not drawn),-53.2%
10,Cc1ccc(-c2nnc(N3CCCCC3)c3ccccc23)cc1S(=O)(=O)N1CCN(C)CC1,-58.7%
11,CC(C)CC(=O)C(=O)[O-].[Na+],-0.864%
12,NC(=O)CC(NC(=O)c1cccc(Br)c1)c1ccc(NCC2CC2)c([N+](=O)[O-])c1 (stereo not drawn),-65.4%
13,CCOc1ccc(NC(=O)[C@@H]2CCCN2C(=O)c2cccs2)cc1S(=O)(=O)N1CCCCC1,10.5%
14,Cc1ccc(N/C(N)=N/c2nc(C)cc(C)n2)cc1,-68.7%
15,CCN1CCCC1CN(Cc1cc2ccc(C)cc2[nH]c1=O)C(=S)Nc1ccc(OC)cc1 (stereo not drawn),25.3%
16,O=C(CN1CCN(C(=O)c2ccco2)CC1)Nc1ccc(Cl)c(C(F)(F)F)c1,-67.1%
17,Cc1ccccc1CSc1nnc(-c2ccccn2)n1C,-1.96%
18,O=C(Cc1noc2ccccc12)Nc1ccccn1,6.57%
19,COc1ccc(NC(=S)N/C(=N/S(=O)(=O)c2ccc(C)cc2)c2ccccc2)cc1,21.2%
